# In PubChem BioAssay (NCATS):
# Values without a mark were called inactive. Calls follow the shape of the dose curve; as a rule, active = well fitted activation curve with a large enough effect; inconclusive = small, poorly fitted or top-dose-only effect; inactive = flat fitted curve, though single readings scatter.
# Experiment: Cellular Toxicity (caspase-3) SHSY5Y (AID 657)
# Conditions: SH-SY5Y caspase-3 activation, DMSO zero, 10 µM staurosporine = 100%; series mostly up to 91.7 µM; caspase-3 activation: at the top concentration
# Description: NIH Chemical Genomics Center [NCGC]
# NIH Molecular Libraries Screening Centers Network [MLSCN]
# National Institutes of Environmental Health Sciences [NIEHS]
# National Toxicology Program [NTP]
# We have developed a 1536-well cell-based assay for quantitative high throughput screening (qHTS) against a number of cell lines to determine in vitro caspase 3/7 activity of small molecules. This particular assay uses the SH-SY5Y cell line which is derived from human neuroblastoma.
# NCGC Assay Protocol Summary:
# The Caspase-Glo 3/7 assay (Promega) is a homogeneous method to measure caspase-3 and caspase-7 activities in cultured cells. The quantitation of caspase 3/7 activity is based on the cleavage of a peptide-aminoluciferin substrate. After caspase cleaves the substrate the free aminoluciferin is liberated and serves as the substrate of luciferase, which generates the light. The luminescent signal is proportional to the amount of caspase 3/7 activity present.
# Using the Caspase-Glo 3/7 assay, the amount of caspase 3/7 activity was measured in the SH-SY5Y cell line with complete culture medium following compound treatment for 16 hours. The assay was performed in opaque white 1536-well plates. In the screen, staurosporine and doxorubicin were used as positive controls. Library compounds were measured for their ability to cause the activation of caspase 3/7 in the cell line, as reflected by an increase in luminescence signal, in a concentration-dependent manner. Data were normalized to the controls for basal activity (DMSO only) and 100% stimulation (10 uM staurosporine). AC50 values were determined from concentration-response data modeled with the standard Hill equation.
# qHTS protocol for caspase 3/7 assay in SH-SY5Y cells
# [Step] [Parameter] [Value] [Description]
# 1. Reagent; 5 uL; 1500 SH-SY5Y cells/well
# 2. Time; 5 hr; 37 °C incubation
# 4. Controls; 23 nL; doxorubicin 7 pM to 100 uM & staurosporine 1.4 pM to 20 uM
# 5. Time; 16 hr; 37 °C incubation
# 6. Reagent; 5 uL; Caspase-Glo 3/7 reagent
# 7. Time; 1 hr; Room Temperature
# 8. Detection; Luminescence; Viewlux plate reader
# Keywords: caspase 3/7, apoptosis, SH-SY5Y cell line, luminescence, NTPHTS, NTPHTS_NCGC, NIEHS, EPA, DSSTox, MLSMR, MLSCN, NIH Roadmap, qHTS, NCGC
row,Compound,caspase-3 activation [%]
1,Clc1ccccc1,1.26
2,ClC(Cl)C(Cl)Cl,-0.183
3,CSSC,1.01
4,CC(C#N)CCC#N (stereo not given),-0.503
5,CC(=O)NNc1ccccc1,-1
6,CCOS(C)(=O)=O,-0.926
7,Cc1cc(-c2cc(C)c(N)c(C)c2)cc(C)c1N,0.437
8,ClCC(Cl)CCl,1.26
9,Nc1cc(Cl)ccc1O,4.96
10,COc1c(C(C)(C)C)cc([N+](=O)[O-])c(C)c1[N+](=O)[O-],-2.03
11,O=C(O)C(Cl)(Cl)Br,1.89
12,N#CC(O)c1ccccc1 (stereo not given),-2.14
13,Oc1cccc(Cl)c1,1.06
14,O=P(OCCCl)(OCCCl)OCCCl,-1.37
15,C[N+](=O)[O-],1.59
16,CN(C)c1ccc(N)cc1,13.3
17,Cc1cnc[nH]1,0.501
18,Clc1ccc(C(Cl)(Cl)Cl)c(Cl)c1,0.681
19,Clc1cccc2ccccc12,-0.193
20,O=C(O)c1cccc(Cl)c1,-0.614

row,Compound,caspase-3 activation [%]
1,C=CC(=O)OC,-0.362
2,Nc1ccc(Cc2ccc(N)c(Cl)c2)cc1Cl,1.45
3,Cl/C=C/Cl,0.244
4,Nc1ccc(-c2ccccc2)cc1,1.75
5,N#CCBr,-0.286
6,ClC(Cl)c1ccccc1,2.97
7,C=CC(=O)OCC(C)C,-0.564
8,O=[N+]([O-])c1ccc2c3c(cccc13)CC2,-1.89
9,ClC=CCl,2.96
10,CC(C)C#N,0.636
11,N#C/C=C/C#N,7.3
12,O=[N+]([O-])c1ccc(Cl)c(Cl)c1Cl,-1.38
13,Cl/C=C\Cl,1.65
14,Cc1cccc(N)c1C,2.51
15,Nc1ccccc1-c1ccccc1,2.33
16,Cc1ccc2c(C)cccc2c1,-0.235
17,Nc1cc(Cl)ccc1Cl,1.02
18,OC[P+](CO)(CO)CO,10.4
19,O=C(O)C(Br)Br,6.36
20,Cc1ccc(N)cc1N,1.25
